Laboratory results taken from ChEMBL document CHEMBL3988442, “University of Dundee, Small-Polar-MMV Screening Library” (2021).

The molecules below were run on Trypanosoma cruzi (assay: Trypanosoma cruzi phosphomannomutase and mannose-1-phosphate guanylyltransferase assay). Conditions: 10 µM.
Format: functional
Set-up: scale not given: direction of the effect not stated beside the values
`CC(C)c1nc(C2CCCN(C(=O)c3ccnc(N(C)C)c3)C2)no1` (centres undefined) was tested, and the Percent Effect was -3.62%. Work on `Cc1cnc(CN2CCCC(c3cc(C(N)=O)[nH]n3)C2)cn1` (centres undefined) yielded a Percent Effect of -3.01%. `CC(NC(=O)NCc1cccc(Cl)c1)(C(=O)O)c1ccco1` (centres undefined) gave a Percent Effect of 5.32%. With `Cc1cnn(CC2CCCN2C(=O)c2cccnc2N(C)C)c1` (centres undefined) the Percent Effect was 1.42%.

The molecules below were run against T1, Arginase-2, mitochondrial (Homo sapiens) (UniProt P78540) (assay: in vitro enzyme assay to detect the production of urea directly proportional to the activity of Arginase II). Conditions: 30 µM.
T1 sequence (whole entry): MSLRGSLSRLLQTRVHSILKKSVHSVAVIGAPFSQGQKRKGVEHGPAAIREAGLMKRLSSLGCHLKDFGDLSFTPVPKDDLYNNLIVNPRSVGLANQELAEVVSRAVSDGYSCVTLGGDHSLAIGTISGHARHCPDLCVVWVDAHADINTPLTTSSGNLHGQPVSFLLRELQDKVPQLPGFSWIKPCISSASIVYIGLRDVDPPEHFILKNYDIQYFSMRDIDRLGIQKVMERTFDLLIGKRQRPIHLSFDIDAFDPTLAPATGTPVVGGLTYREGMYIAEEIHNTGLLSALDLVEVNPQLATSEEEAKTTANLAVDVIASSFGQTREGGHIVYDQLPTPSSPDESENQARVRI
Format: functional
Set-up: scale not given: direction of the effect not stated beside the values
Work on `CNC(=O)[C@H]1C[C@@H]2CN(C(=O)c3ccc(C)o3)C[C@@H]2N1S(C)(=O)=O` yielded a Percent Effect of 1.62%. In the case of `O=C(NCCO)c1coc(CN2CCN(c3ccccc3F)CC2)n1`, the Percent Effect is reported as -8.11%. `Cc1ccc2c(c1)CCC2NCc1c(C)nn(CCO)c1C` (centres undefined) gave a Percent Effect of 3.78%. Molecule `CCN1CCC(NC(=O)c2ccc(F)cc2I)CC1` has a Percent Effect of -1.62%. `CNC(=O)[C@@H]1C[C@H]2CN(C(=O)c3ccco3)C[C@H]2N1C(C)C` was tested, and the Percent Effect was 9.19%. Work on `CC(C)CN1CCC(NC(=O)c2ccc(F)cc2Cl)CC1` yielded a Percent Effect of 5.95%. With `CC(C)[C@H](NC(=O)Cn1nc2c(cc1=O)CCCC2)C(=O)O` the Percent Effect was 13.5%. For `Cc1ccc([C@@H]2CN(S(=O)(=O)c3cc(C)ccc3F)C[C@H]2N(C)C)cc1`, the Percent Effect was 2.7%. In the case of `CCn1ccnc1C1CCCN(C(=O)c2sc(C)nc2C)C1` (centres undefined), the Percent Effect is reported as 2.7%. Molecule `Cc1cccc(C(=O)N2CCCC(c3nccn3Cc3cscn3)C2)n1` (centres undefined) has a Percent Effect of 9.19%. `CN(Cc1cccnc1)C1CC2(CCN(Cc3cccnc3)CC2)C1` showed a Percent Effect of -12.4%. Molecule `CNC(=O)[C@H]1C[C@@H]2CN(C(=O)c3ccncc3)C[C@@H]2N1S(C)(=O)=O` has a Percent Effect of 4.87%. Work on `COc1ccc2c(c1)OCC(CNC(=O)c1cnc(O)cn1)C2` (centres undefined) yielded a Percent Effect of 10.3%. In the case of `COc1ccc2c(c1)OCC(CNC(=O)c1ccc3[nH]nnc3c1)C2` (centres undefined), the Percent Effect is reported as 8.11%. With `CN(Cc1ccncc1)C1CC2(CCN(Cc3ccccn3)CC2)C1` the Percent Effect was 5.95%. `CC(C)NC(=O)[C@]12COC[C@H]1CN(Cc1cnn(C)c1)C2` gave a Percent Effect of -13.5%. `Cc1ccc(-c2nc(CN3CC(n4nc(C)cc4C)C3)no2)cc1` showed a Percent Effect of 3.78%. In the case of `Cc1noc(C)c1C(=O)N1CCCC(c2nccn2Cc2cscn2)C1` (centres undefined), the Percent Effect is reported as 5.95%. Molecule `CC(=O)N[C@@H](C)C(=O)NCc1cccnc1Oc1ccccc1F` has a Percent Effect of 2.7%. Molecule `CCC(C(=O)NCc1ccncc1)N(c1ccccc1)S(C)(=O)=O` (centres undefined) has a Percent Effect of 5.95%. In the case of `CN(CC(=O)N1CCCC1c1noc(C2CC2)n1)C1CC1` (centres undefined), the Percent Effect is reported as 5.95%. For `Cc1cnc(C(=O)N2CCCC(c3nccn3Cc3cscn3)C2)cn1` (centres undefined), the Percent Effect was -5.95%. `CCS(=O)(=O)CC(=O)N1CCCC1c1noc(C2CC2)n1` (centres undefined) gave a Percent Effect of 2.7%. For `COc1ccc(-c2nc(CN3CC(n4cccn4)C3)no2)cc1`, the Percent Effect was 0.54%. `Cn1cc(CC2CCN(C(=O)NCc3csc(C4CC4)n3)C2)cn1` (centres undefined) was tested, and the Percent Effect was 7.03%. Molecule `Cc1nc(NCC2CC2)nc2c1COCC21CCN(CC(=O)N(C)C)C1` (centres undefined) has a Percent Effect of 4.87%. `O=C(NCc1ccccn1)[C@]12COC[C@H]1CN(Cc1cccnc1)C2` showed a Percent Effect of -5.95%. With `CNC(=O)[C@H]1C[C@@H]2CN(C(=O)c3ccoc3)C[C@@H]2N1S(C)(=O)=O` the Percent Effect was 10.3%. In the case of `Cc1nc(NCC2CC2)nc2c1COCC21CCN(C(=O)C(C)(C)C)C1` (centres undefined), the Percent Effect is reported as 8.11%. For `Cc1cccc(OCC(O)CN2CCN(c3nccs3)CC2)c1` (centres undefined), the Percent Effect was 3.78%. Work on `CC(C)(C)n1cc(NC(=O)C2CN(Cc3ccccc3)CCO2)cn1` (centres undefined) yielded a Percent Effect of 0.54%. `O=C(c1coc(CN2CCN(c3ccccc3F)CC2)n1)N1CC=CC1` was tested, and the Percent Effect was 5.95%. Molecule `CN(Cc1cccnc1)C1CC2(CCN(Cc3ccccn3)CC2)C1` has a Percent Effect of 2.7%. In the case of `CCCS(=O)(=O)N1C[C@H](N(C)Cc2ccco2)[C@@H]2OCCC[C@@H]21`, the Percent Effect is reported as 11.3%. Work on `CCC(C(=O)NCc1ccccn1)N(c1cccc(C)c1)S(C)(=O)=O` (centres undefined) yielded a Percent Effect of 9.19%.
